Hits are enriched below; roughly 1.1% of the tested compounds scored in any of these assays.
Mtb BioA inh: inhibitors of Mycobacterium tuberculosis BioA enzyme | inhibition, % at 9.99 µM | purified M. tuberculosis BioA enzyme, plate reader | AID 602481 | 0.096% of 360,000 active; in the data active means inhibition above about 40%
PrP UTR inh: suppresses PrP 5' UTR mRNA reporter expression; cell-based PrP 5' UTR mRNA reporter, plate reader; inhibition, % (test concentration not listed); 0.35% of 340,000 active; AID 488862; in the data active means inhibition above about 52%
FadD28 FP inh: M. tuberculosis FadD28 bisubstrate binding inhibition | inhibition, % at 12.5 µM | FadD28 bisubstrate probe binding, fluorescence polarization | 0.22% of 360,000 active; in the data active means inhibition above about 8.5%, passing the limit was not always enough
PfHsp40 rescue: restores yeast growth despite PfHsp40 toxicity; S. cerevisiae expressing PfHsp40, growth rescue, ATP luminescence; growth rescue, % at 12.5 µM; 0.68% of 340,000 active; AID 504582; in the data active means growth rescue above about 28%, passing the limit was not always enough;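 further: yeast W303a lacking pdr1 and pdr3 grown in galactose medium; growth measured after three days at 30 °C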
Yp Topo-I inh: inhibitors of Yersinia pestis topoisomerase I; Y. pestis Topo-I cleavage product accumulation, plate reader; activity, % at 10 µM; 0.064% of 360,000 active; in the data active means activity above about 50%, passing the limit was not always enough
Hits are given with their value.

What do the screens show for `O=C(O)C/C(=C\c1cccc(NC(=O)c2ccccc2Cl)c1)c1nc2ccccc2s1`?
Mtb BioA inh: inactive; PrP UTR inh: inactive; FadD28 FP inh: inactive; PfHsp40 rescue: 28; Yp Topo-I inh: inactive

How did Oc1c(Br)cc(/C=N/n2c(-c3ccccc3)n[nH]c2=S)c(O)c1Br do in these assays?
Mtb BioA inh: inactive; PrP UTR inh: inactive; FadD28 FP inh: inconclusive; PfHsp40 rescue: inactive; Yp Topo-I inh: inactive

Results for O=C(COc1ccc2ccccc2c1)Nc1cccc(C(=O)Nc2ccccc2C(=O)O)c1 ?
PrP UTR inh: inactive; FadD28 FP inh: inactive; PfHsp40 rescue: 37; Yp Topo-I inh: inactive

How did Cc1noc(C)c1NC(=O)N(C)C[C@H]1Oc2ccc(NS(C)(=O)=O)cc2C(=O)N([C@@H](C)CO)C[C@H]1C do in these assays?
Mtb BioA inh: inactive

What do the screens show for `CC(=O)Nc1ccc(/C=N\NC(=O)CNS(=O)(=O)c2ccc([N+](=O)[O-])cc2)cc1`?
Mtb BioA inh: inactive; PrP UTR inh: inactive; FadD28 FP inh: 9.3; PfHsp40 rescue: inactive; Yp Topo-I inh: inactive

How did CCCN(C)C[C@@H]1Oc2cc(-c3ccc(F)cc3)ccc2S(=O)(=O)N([C@H](C)CO)C[C@@H]1C do in these assays?
Mtb BioA inh: inactive

What do the screens show for `CN(C)c1ccc(/C=C/c2nc3ccccc3c(=O)[nH]2)cc1`?
PrP UTR inh: 60; FadD28 FP inh: inactive; PfHsp40 rescue: inactive; Yp Topo-I inh: inactive

How did CCOc1cc(/C=C2/NC(=O)N(CC(=O)Nc3cccc(C)c3)C2=O)ccc1O do in these assays?
Mtb BioA inh: inactive; PrP UTR inh: inactive; FadD28 FP inh: 16; PfHsp40 rescue: inactive; Yp Topo-I inh: inactive

How did CCN(CC)c1ccc(/C=N/NC(=O)c2cccc(S(=O)(=O)N3CCOCC3)c2)c(O)c1 do in these assays?
Mtb BioA inh: inactive; PrP UTR inh: inactive; FadD28 FP inh: inactive; PfHsp40 rescue: 231; Yp Topo-I inh: inactive

Results for CCOc1ccc(NC(=O)C2CCCN(S(=O)(=O)c3ccc4[nH]c(=O)ccc4c3)C2)cc1 (configuration not stated) ?
Mtb BioA inh: inactive; PrP UTR inh: inactive; FadD28 FP inh: inactive; PfHsp40 rescue: 49; Yp Topo-I inh: inactive

What do the screens show for `COc1ccc(NC(=S)N/N=C2\CC(C)(C)Oc3ccc(O)cc32)cc1`?
PrP UTR inh: inactive; FadD28 FP inh: inactive; PfHsp40 rescue: 39; Yp Topo-I inh: inactive

Results for Cc1ccc(S(=O)(=O)Oc2cccc(/C=N/Nc3ccc(C(=O)O)cc3)c2)cc1 ?
Mtb BioA inh: inactive; PrP UTR inh: inactive; FadD28 FP inh: 30; PfHsp40 rescue: inactive; Yp Topo-I inh: inactive

How did COc1cc(C2C(C#N)=C(N)OC3=C2C(=O)CCC3)c([N+](=O)[O-])cc1OC (configuration not stated) do in these assays?
PrP UTR inh: inactive; FadD28 FP inh: 21; PfHsp40 rescue: inactive; Yp Topo-I inh: inactive

Results for C[C@@H]1CN([C@@H](C)CO)S(=O)(=O)c2ccc(-c3cccnc3)cc2O[C@H]1CN(C)C ?
Mtb BioA inh: inactive

How did CC(Sc1ncnc2ccccc12)C(=O)Nc1ccc2c(c1)OCO2 (configuration not stated) do in these assays?
Mtb BioA inh: inactive; PrP UTR inh: inactive; FadD28 FP inh: inactive; PfHsp40 rescue: 42; Yp Topo-I inh: inactive

Results for Cc1ccc(N2C(=O)C(F)(F)C2c2ccccc2)cc1 (configuration not stated) ?
Mtb BioA inh: inactive; PrP UTR inh: inactive; FadD28 FP inh: inactive; PfHsp40 rescue: inactive; Yp Topo-I inh: inactive

What do the screens show for `Cc1cc(C=C2C(=O)c3ccccc3C2=O)c(C)n1-c1ccc(C(=O)O)cc1`?
PrP UTR inh: inactive; FadD28 FP inh: inactive; PfHsp40 rescue: inactive; Yp Topo-I inh: inactive

Results for O=Nc1c2cc(-c3ccccc3)[nH]nc-2c2ccccc12 ?
PrP UTR inh: inactive; FadD28 FP inh: inactive; PfHsp40 rescue: inactive; Yp Topo-I inh: inactive

How did O=C(Nc1nnc(-c2ccccc2)o1)c1ccc(Cl)cc1 do in these assays?
Mtb BioA inh: inactive; PrP UTR inh: inactive; FadD28 FP inh: inactive; PfHsp40 rescue: 252; Yp Topo-I inh: inactive

Results for Cc1ccc(S(=O)(=O)Nc2ccc3c(c2)CC(=O)N([C@@H](C)CO)C[C@@H](C)[C@@H](CN(C)Cc2ccc(Cl)c(Cl)c2)O3)cc1 ?
Mtb BioA inh: inactive

How did O=C(O)COc1ccccc1C(Nc1ccccn1)c1cc(Cl)c2cccnc2c1O (configuration not stated) do in these assays?
PrP UTR inh: inactive; FadD28 FP inh: inactive; PfHsp40 rescue: 57.9; Yp Topo-I inh: inactive

What do the screens show for `O=C(CSc1ccccc1C(=O)O)c1ccc(Cl)cc1`?
Mtb BioA inh: inactive; PrP UTR inh: inactive; FadD28 FP inh: inactive; PfHsp40 rescue: inactive; Yp Topo-I inh: inactive

Results for CCOC(=O)C(C)Oc1cccc2c(=O)n(CC(=O)NCCc3ccccc3)ccc12 (configuration not stated) ?
PrP UTR inh: inactive; FadD28 FP inh: inactive; PfHsp40 rescue: inactive; Yp Topo-I inh: inactive

How did CCCCNc1c(-c2ccc(SC3CCCCC3)c(OC)c2)nc2ccc(C)cn12 do in these assays?
Mtb BioA inh: inactive; PrP UTR inh: inactive; FadD28 FP inh: inactive; PfHsp40 rescue: 173.6; Yp Topo-I inh: inactive

Results for Cc1ccc(NC(=S)NC(=O)C2CCCC2)c(Br)c1 ?
Mtb BioA inh: inactive; PrP UTR inh: inactive; FadD28 FP inh: inactive; PfHsp40 rescue: 119; Yp Topo-I inh: inactive

How did CC1CCc2sc(-c3n[nH]c(=S)o3)cc2C1 (configuration not stated) do in these assays?
PrP UTR inh: inactive; FadD28 FP inh: inactive; PfHsp40 rescue: 329.7; Yp Topo-I inh: inactive

What do the screens show for `O=C1CSC(=S)N1/N=C/c1ccc(O)c(O)c1O`?
Mtb BioA inh: inactive; FadD28 FP inh: 9.4; PfHsp40 rescue: inactive; Yp Topo-I inh: inactive

How did COc1ccc(OC)c2[nH]c(C(=O)N3CCC(C(=O)O)CC3)cc12 do in these assays?
Mtb BioA inh: inactive; PrP UTR inh: inactive; FadD28 FP inh: inactive; PfHsp40 rescue: inactive; Yp Topo-I inh: inactive

How did S=C(NN=C(c1ccccc1)c1ccccn1)N(Cc1ccccn1)Cc1ccccn1 do in these assays?
PrP UTR inh: inactive; FadD28 FP inh: inactive; PfHsp40 rescue: 135; Yp Topo-I inh: inactive

Results for Cc1ccc(S(=O)(=O)N[C@@H]2CC[C@@H](CCn3cc(C4CCCCC4)nn3)O[C@H]2CO)cc1 ?
Mtb BioA inh: inactive

Results for COc1cccc(NC=C2C(=O)OC(C)(C)OC2=O)c1 ?
Mtb BioA inh: inactive; PrP UTR inh: inactive; FadD28 FP inh: inactive; PfHsp40 rescue: inactive; Yp Topo-I inh: inactive

What do the screens show for `CCCOC(=O)c1cc(-c2ccc(/C=C3/C(=O)N(C)C(=O)C(C#N)=C3C)o2)ccc1Cl`?
Mtb BioA inh: inactive; PrP UTR inh: inactive; FadD28 FP inh: inactive; PfHsp40 rescue: inactive; Yp Topo-I inh: inactive

What do the screens show for `COCC(=O)Nc1ccc2c(c1)C(=O)N(C)C[C@H](OC)[C@@H](C)CN(CCC(F)(F)F)[C@H](C)CO2`?
Mtb BioA inh: inactive

Results for O=[N+]([O-])c1ccc(OCCCn2cncn2)cc1 ?
Mtb BioA inh: inactive; PrP UTR inh: inactive; FadD28 FP inh: inactive; PfHsp40 rescue: 51; Yp Topo-I inh: inactive

What do the screens show for `C[C@@H]1CN([C@@H](C)CO)C(=O)c2cccc(N(C)C)c2O[C@H]1CN(C)C(=O)Nc1ccc(C(F)(F)F)cc1`?
Mtb BioA inh: inactive

What do the screens show for `CC(=O)c1ccc2c(c1)C1C=CCC1C(C(=O)O)N2` (configuration not stated)?
PrP UTR inh: inactive; FadD28 FP inh: 40; PfHsp40 rescue: inactive; Yp Topo-I inh: inactive

Screening results (PubChem BioAssay)
